Rows were chosen to be rich in hits. Some 5.9% of all compounds tested hit in one or more screens of this group.
LANA-H2A inh: blockers of LANA interaction with H2A/H2B – biochemical, FP readout, HTS, primary screen | inhibition, % (no concentration beside the values) | 320,000 compounds, 0.6% hits | cell-free LANA-H2A/H2B peptide, fluorescence polarization | Protein LANA1 (Human herpesvirus 8 type P (isolate GK18)), Q9QR71; in the data active = inhibition mostly above about 10%, no sharp cut-off; inactive = mostly below about 6.7%
PRMT1 FP inh: PRMT1 methyltransferase inhibitors, primary screen, biochemical, fluorescence polarization; recombinant PRMT1, activity-based probe fluorescence polarization; 370,000 compounds, 1.3% hits; inhibition, % at 2.79 µM; Protein arginine N-methyltransferase 1 (Homo sapiens), Q99873;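 active = inhibition above about 21% made by adding two undisclosed values, limit read from the data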
ALR H2O2 inh: inhibitors of human ALR sulfhydryl oxidase, primary screen, biochemical, H2O2 detection, HRP-luminol luminescence, single point. FAD-linked sulfhydryl oxidase ALR (Homo sapiens), P55789. purified ALR, DTT oxidation. inhibition, % (test concentration not listed). 290,000 compounds, 3.8% hits;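 active = mean replicate inhibition above about 79%, with every replicate also reaching it, limit read from the data; inconclusive = only one of the two criteria met; inactive = mean below limit and not every replicate reaching it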
Target sequence (P55789 whole entry, looked up): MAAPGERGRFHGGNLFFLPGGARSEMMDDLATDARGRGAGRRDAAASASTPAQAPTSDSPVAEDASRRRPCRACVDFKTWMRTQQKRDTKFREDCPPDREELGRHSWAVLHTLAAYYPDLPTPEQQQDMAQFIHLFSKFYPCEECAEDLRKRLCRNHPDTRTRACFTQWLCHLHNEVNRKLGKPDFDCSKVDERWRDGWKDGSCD
Rtt109 Vps75: inhibitors of C. albicans Rtt109/Vps75 HAT, primary screen, biochemical, ThioGlo CoA-SH fluorescence, plate reader. inhibition, % at 34.9 µM. purified Rtt109/Vps75, 4 h. AID 540336, 2011. 330,000 compounds, 0.16% hits. Histone acetyltransferase RTT109 (Candida albicans (strain SC5314 / ATCC MYA-2876)), …;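 active = inhibition of at least 50% in every replicate; inconclusive = best replicate reaches 50% inhibition but some replicates fall short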
rCAG binder: binders of r(CAG) RNA repeats, primary screen, biochemical, fluorescence; r(CAG) RNA repeat, TO-PRO-1 dye displacement fluorescence; inhibition, % at 3 µM; 370,000 compounds, 1.3% hits; AID 651821, 2012;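 active = inhibition above the plate cutoff, the mean of all test compounds on that plate plus 3 SD, cut at about 35% in these data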;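 also: 0% = DMSO alone and 100% = 100 µM mitoxantrone as full dye displacement; higher means more dye released from RNA so lower well fluorescence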
ABHD5 PLIN5 PPI: ABHD5-PLIN5 interaction inhibitors, primary screen, cell lysate, split luciferase complementation, luminescence; Perilipin-5 (Homo sapiens) + 1-acylglycerol-3-phosphate O-acyltransferase ABHD5 (Homo …; Split G. princeps luciferase complementation, 4 h; inhibition, % at 4 µM; 360,000 compounds, 0.78% hits; AID 602281, 2012;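 active = inhibition above the mean inhibition across every tested compound plus 3 SD, cut at about 22% in these data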;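 also: 0% = DMSO only wells and the 100% control is not disclosed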
ABHD5 PLIN5 conf: ABHD5-PLIN5 interaction inhibitors, confirmation, biochemical, luminescence; shares compounds with ABHD5 PLIN5 PPI; inhibition, % at 4 µM; 2,200 compounds, 67% hits; AID 651612, 2012; in the data active = inhibition above about 23%;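 also: 0% = DMSO vehicle wells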
HNF4 counter: HNF4 dimerization inhibitors, counter-screen for ABHD5-PLIN5 interaction inhibitor project, biochemical, split-luciferase complementation, luminescence. inhibition, % at 4 µM. 2,200 compounds, 77% hits. shares compounds with ABHD5 PLIN5 PPI;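 active = mean inhibition across replicate wells exceeding the computed hit threshold, cut at about 13% in these data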;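 also: light from luciferase halves that rejoin when HNF4 fusion proteins dimerize; 0% = DMSO only wells and the 100% control is not given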
Target sequence (P41235 whole entry, looked up, the tested form may be a part): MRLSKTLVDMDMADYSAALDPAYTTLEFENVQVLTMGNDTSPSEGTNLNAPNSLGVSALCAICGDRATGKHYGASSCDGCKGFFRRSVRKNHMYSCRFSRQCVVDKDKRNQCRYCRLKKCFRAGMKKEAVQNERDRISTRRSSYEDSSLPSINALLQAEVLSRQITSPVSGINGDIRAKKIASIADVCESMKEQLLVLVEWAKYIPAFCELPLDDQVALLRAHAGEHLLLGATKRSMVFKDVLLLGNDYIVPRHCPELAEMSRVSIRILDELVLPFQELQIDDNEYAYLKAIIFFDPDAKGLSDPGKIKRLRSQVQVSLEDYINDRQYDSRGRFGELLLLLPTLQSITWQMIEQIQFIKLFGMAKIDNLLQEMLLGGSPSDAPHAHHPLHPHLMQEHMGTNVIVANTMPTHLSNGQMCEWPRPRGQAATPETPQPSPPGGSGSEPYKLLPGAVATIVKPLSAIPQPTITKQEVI
rCAG bind conf: small molecules binding CAG repeat RNA – biochemical, fluorescence, confirmation; shares compounds with rCAG binder; r(CAG) RNA repeat, TO-PRO-1 dye displacement fluorescence; inhibition, % at 3 µM; 4,300 compounds, 70% hits; AID 652065, 2013;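 active = inhibition above a per-plate cutoff, the mean inhibition of sample wells plus 3 SD, cut at about 35% in these data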;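 also: loss of TO-PRO-1 fluorescence as compound displaces dye from 1x1 AA loop RNA; 0% = DMSO only wells and 100% = 100 µM mitoxantrone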
DNA CAG counter: displacement of TO-PRO-1 from CAG DNA duplex, counter-screen for rCAG RNA repeat binder project, biochemical, fluorescence, TO-PRO-1 dye, d(CAG) DNA oligo | shares compounds with rCAG binder | d(CAG) DNA oligo TO-PRO-1 dye displacement | inhibition, % at 3 µM | 4,300 compounds, 94% hits | AID 652068, 2013;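 active = inhibition above its plate's cutoff, the mean test-well inhibition plus 3 SD, cut at about 4.8% in these data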;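 also: 0% = DNA dye mix with DMSO and 100% = 100 µM mitoxantrone; hits displace the dye from DNA and so lower well fluorescence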
An asterisk follows results filed as active; u = inconclusive; x = no result shown.

SMILES | LANA-H2A inh | PRMT1 FP inh | ALR H2O2 inh | Rtt109 Vps75 | rCAG binder | ABHD5 PLIN5 PPI | ABHD5 PLIN5 conf | HNF4 counter | others
CC(=O)OC1CCC2(C)C(CCC3C4CC=C(C(C)=O)C4(C)OC(=O)CC32)C1 (stereo not drawn) | x | 10 | x | x | 0 | 61* | 88* | 93*
COC(C/C=C/C(=O)[C@H](C)OCc1ccccc1)OC | -4 | x | 87* | -37 | x | 30* | 55* | 55*
CC(=O)Nc1cccc(OCc2cccc([N+](=O)[O-])c2)c1 | x | -3 | x | -2 | 2 | -1 | x | x
COC(=O)[C@]12C[C@H](CC(=O)NCCc3ccccc3OC)C(=O)N(Cc3ccc(Cl)cc3Cl)C1=C[C@H](C(C)(C)C)O[C@@H]2C | x | 2 | x | x | 6 | x | x | x
CCOc1cc(/C=C2\N=C(SC(C)C(N)=O)N(c3ccc(OC(F)F)cc3)C2=O)ccc1O (stereo not drawn) | -52 | -13 | 27 | 21 | -17 | -3 | x | x
COc1cc(SC#N)ccc1N=Cc1c(C)[nH]n(-c2ccc(C)cc2C)c1=O | 0 | 13 | 99* | 10 | 8 | 27* | 38* | 26*
Cc1ccc(C(=O)/C=C/c2cc(Br)cc(Br)c2O)o1 | 0 | 2 | 5 | -5 | 60* | 30* | 59* | 25* | rCAG bind conf=46*;DNA CAG counter=16*
Cc1ccc2nc(Cl)c(/C=C/C(=O)c3ccco3)cc2c1 | 2 | -1 | 97* | 6 | 6 | 24* | 92* | 86*
Cc1cc(C)c(C(CC(=O)c2cccs2)C(C#N)C#N)c(C)c1 (stereo not drawn) | -6 | 3 | x | 0 | 7 | 24* | 64* | 41*
Cc1cc(N(C)C)ccc1N=Nc1ccc(N)cc1 | 3 | -1 | 45 | -2 | 0 | 3 | x | x
COC(=O)c1cc2c(ccn2-c2ccc(F)cc2)n1CC(=O)OC(C)C | 14 | -3 | 6 | -10 | 2 | -10 | x | x
CCCCCCCCN1[C@@H](CC(=O)O)c2cc(C(F)(F)F)ccc2S1(=O)=O | 0 | 4 | 98* | 3 | 40* | 30* | 33* | 16* | rCAG bind conf=26;DNA CAG counter=4
Cc1cccc2sc(N(CCCN(C)C)C(=O)c3ccc(Cl)s3)nc12 | -2 | 0 | -4 | 5 | 4 | 25* | 16 | 8
Cc1cccc2c1NC(=O)/C2=C\C(=O)c1cccs1 | -3 | 2 | 0 | 7 | 17 | 53* | 78* | 85*
C=CCN1C[C@@H](COCc2ccccc2)OCCS1(=O)=O | x | 0 | x | x | -2 | x | x | x
O=C(Nc1ccc(C(=O)O)cc1)/C(=C\C=C\c1ccccc1)NC(=O)c1ccc(Br)cc1 | 4 | -2 | 5 | 3 | 72* | 6 | x | x | rCAG bind conf=66*;DNA CAG counter=32*
Cc1cccn2c(=O)c3cc(C(=O)NCc4ccco4)c(=N)n(C(C)C)c3nc12 | 0 | 3 | 15 | 8 | 4 | 27* | 6 | 18*
COC(=O)c1ccc(COc2ccc(/C=N/Nc3cccc(C(=O)O)c3)cc2)cc1 | -6 | 6 | -4 | 10 | 34 | 2 | x | x
O=C(N/N=C/C=C/c1ccco1)c1ccccc1Cl | -3 | 15 | x | 7 | 8 | 33* | 32* | 37*
Cc1cc(C)c2nc(NNC(=O)c3ccc(S(=O)(=O)N4CCCC(C)C4)cc3)sc2c1 (stereo not drawn) | 3 | 3 | 14 | 3 | 47* | 23* | 59* | x | rCAG bind conf=52*;DNA CAG counter=23*
COc1ccccc1-c1cnc(C(O)c2ccc(C)cc2)[nH]1 (stereo not drawn) | x | -2 | x | x | -1 | 1 | x | x
CCOc1ccc(C(c2c(O)nc(SC)[nH]c2=O)c2c(O)nc(SC)[nH]c2=O)cc1 | -3 | 14 | 57 | x | 2 | 34* | 83* | 77*
CC(=O)N(c1ccc2oc(=O)sc2c1)S(=O)(=O)c1cccc2cccnc12 | 1 | 91* | x | 135* | 37* | 25* | -39 | -8 | rCAG bind conf=6;DNA CAG counter=5.3*
CCCCNC(=O)c1nc(C2CCN(S(=O)(=O)c3cccc(C(F)(F)F)c3)CC2)oc1-c1ccccc1 | x | 0 | x | x | 4 | 9 | x | x
CCOC(=O)c1cc2c(=O)n3cccc(C)c3nc2n(CCCOC)c1=NC(=O)c1cccnc1 | 2 | -3 | -1 | -399 | -10 | 4 | x | x
SMILES | LANA-H2A inh | PRMT1 FP inh | ALR H2O2 inh | Rtt109 Vps75 | rCAG binder | ABHD5 PLIN5 PPI | ABHD5 PLIN5 conf | HNF4 counter | others
COc1ccc(-c2c(C(=O)c3ccccc3)[nH]c(N)c2C(=O)c2c[nH]c3ccccc23)cc1OC | x | -1 | x | x | x | x | x | x
O=C1Nc2ccc(Br)cc2/C1=C/C(=O)c1ccc2c(c1)OCO2 | 4 | 4 | x | -7 | 44* | 72* | 93* | 90* | rCAG bind conf=26;DNA CAG counter=14*
COc1cccc(CNC(=O)[C@@H]2CCCN2C(=O)[C@H]2CCCCN2C(=O)c2cccc(Cl)c2)c1 | x | 3 | x | x | -2 | 0 | x | x
CC(Oc1ccc2c(-c3ccccc3)cc(=O)oc2c1)C(=O)N[C@H](Cc1c[nH]c2ccccc12)C(=O)O (stereo partly drawn) | -6 | -6 | 20 | 8 | 31 | -6 | x | x
C=C(C)CN1C(=O)c2ccccc2C1=O | 1 | -1 | -8 | 41 | 4 | 8 | x | x
O=c1c(C(c2ccccc2)c2c(O)nc3n(c2=O)CCS3)c(O)nc2n1CCS2 | -2 | 7 | 52 | 1 | 6 | 25* | 56* | 59*

Compound activity deposited in PubChem BioAssay by several laboratories.
